# ATG4B inh = blocks human ATG4B protease cleavage of LC3 substrate. Q9Y4P1. ATG4B cleavage of LC3-PLA2, NBD-HPC fluorescence, 1 h. inhibition, % at 8.33 µM. 340,000 tested, 0.51% active. AID 504462; in the data active = inhibition above about 40%
# Target sequence (Q9Y4P1 whole entry, looked up): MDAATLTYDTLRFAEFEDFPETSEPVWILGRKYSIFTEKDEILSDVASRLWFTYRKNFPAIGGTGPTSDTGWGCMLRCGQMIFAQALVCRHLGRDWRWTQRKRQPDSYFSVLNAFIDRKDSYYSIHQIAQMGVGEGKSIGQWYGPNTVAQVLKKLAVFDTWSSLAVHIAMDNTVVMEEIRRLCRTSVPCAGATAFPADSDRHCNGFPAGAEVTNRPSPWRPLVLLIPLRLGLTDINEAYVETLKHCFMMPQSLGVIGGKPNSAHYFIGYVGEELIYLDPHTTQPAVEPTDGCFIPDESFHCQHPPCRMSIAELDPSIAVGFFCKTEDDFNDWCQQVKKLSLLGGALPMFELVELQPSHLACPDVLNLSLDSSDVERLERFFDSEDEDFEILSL
# Mot1-301 SUMO = inhibitors of SUMOylation pathway: yeast Mot1-301 growth rescue; S. cerevisiae Mot1-301 growth rescue, ATP luminescence, 38.5C; percent above DMSO median, 100 means doubled; growth rescue, % at 18.8 µM; 320,000 tested, 1% active;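 active = every valid replicate shows activation above 250% relative to neutral control wells; inactive = the rest, any valid replicate at or below 250%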;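 note: OY570 slx delta 5 strain wells were the positive control but not used for scaling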
# FAS TE block = blocks the thioesterase domain of human fatty acid synthase; P49327; recombinant FAS-TE, OMFH fluorogenic substrate, fluorescence endpoint; inhibition, % at 15 µM; 360,000 tested, 0.67% active;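 active = compounds whose normalised, plate-corrected inhibition of enzyme fluorescence in the single-dose primary screen is 50% or more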;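 note: 0% = DMSO with enzyme and 100% = substrate without enzyme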
# NadD block = NadD (S. aureus) enzyme inhibition; purified NadD enzyme, colorimetric absorbance read-out; inhibition, % at 20 µM; 360,000 tested, 0.78% active; in the data active = inhibition above about 26%
# Calb FLC = C. albicans growth modulation with fluconazole | C. albicans CaCi-2 (fluconazole-resistant clinical isolate) + fluconazole, Alamar Blue growth, 48 h | growth inhibition, % (no concentration beside the values) | 300,000 tested, 0.57% active | AID 1979;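 active = growth inhibition above about 58% in most replicates, limit read from the data, passing the limit was not always enough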;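 note: all wells also contain fluconazole at 8 µg/ml as a sub-toxic cotreatment; 0% = median of DMSO wells and 100% = median of geldanamycin control wells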
# Yeast Mot1 SUMO = SUMO pathway inhibitors in yeast Mot1-301 growth | shares compounds with Mot1-301 SUMO | S. cerevisiae Mot1-301 galactose growth, ATP luminescence, 24 h; -100 = growth of slx-deleted rescue strain | growth activity, percent, % at 42 µM | 2,300 tested, under 10 active | AID 493004;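 active = Signal drops as the depositor expects, and the fitted half-maximal dose is no more than ten times the top valid tested dose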;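 note: more negative values mean stronger growth rescue toward the control strain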
# * = called active by the depositor; nt = no result shown; + = active, no number. Most compounds without a hit are left out; they make up all but 3.1% or so of the library.
SMILES,ATG4B inh,Mot1-301 SUMO,FAS TE block,NadD block,Calb FLC,Yeast Mot1 SUMO
Cc1ccc(NC(=O)Cn2nnc(C(=O)Nc3ccc(F)c(Cl)c3)c2N)cc1,3,119,-6,1,-1,nt
COC(=O)c1ccc(Cl)c(NC(=O)CN(c2ccc(OC)c(OC)c2)S(C)(=O)=O)c1,-14,563*,-2,-2,10,0
CC(C)(C)NC(=O)C1Cc2ccccc2CN1C(=O)Nc1ccccc1Cl (configuration not stated),-4,4,-6,-5,0,nt
Cc1ccc(-n2c(SCC(=O)N(C)C3CCS(=O)(=O)C3)nc3ccccc3c2=O)cc1 (configuration not stated),2,499*,3,-8,-6,0
COc1ccccc1CNC(=O)[C@H](C)NC(=O)C1CCN(C(=O)[C@@H](N)CC(C)C)CC1,-3,618*,-3,-1,0,0
CCc1c(C)sc2nc3c(C(=O)N4CCOCC4)cc(C(=O)c4cc(F)ccc4O)cn3c(=O)c12,-11,-21,18,5,-1,nt
Cc1ccc(O)c(-c2cc(C(=O)Nc3cccnc3)[nH]n2)c1,-1,24,0,-2,-7,nt
COc1cccc(N/C=C/c2onc(C)c2[N+](=O)[O-])c1,2,99,-9,0,-9,nt
Cc1ccc(S(=O)(=O)Oc2ccccc2N2C(=O)C3CC=CCC3C2=O)cc1 (configuration not stated),5,+,2,-5,-5,-1
O=C(NC(=S)NC1C2CC3CC(C2)CC1C3)c1ccccc1 (configuration not stated),10,175,9,2,-7,nt
C[C@@H](NC(=O)[C@@H]1CCCN1C(=O)[C@@H]1CCCN1C(=O)OC(C)(C)C)c1ccccc1,nt,nt,-7,0,nt,nt
COc1ccc(NC(=O)C2CCCN(C(=O)Nc3cccc(OC)c3)C2)cc1 (configuration not stated),-6,381*,0,-6,0,0
O=C(CCNC(=O)c1ccccc1)Nc1ccc(Cl)c(S(=O)(=O)N2CCCCC2)c1,-22,-6,2,-3,nt,nt
COC(=O)c1ccc(SCC(=O)N2CCC(C)CC2)c([N+](=O)[O-])c1,2,836*,27,-1,19,0
CC(C)(CNC(=O)c1ccccc1NS(C)(=O)=O)N1CCCCC1,-1,9,-4,6,-3,nt
CS(=O)(=O)NCc1ccc(C(=O)NC2CCCCC2)cc1,3,617*,-6,-2,-4,0
Cn1c(SCc2ccccc2C#N)nc2ccccc2c1=O,10,38,18,-8,9,nt
Cc1cc(C(=O)CSc2nnc(NCc3ccccc3)s2)c(C)n1C,3,-3,-5,6,2,nt
O=C(O)c1cccc(N2C(=O)C3C4C=CC(C4=C(c4ccccc4)c4ccccc4)C3C2=O)c1 (configuration not stated),-1,599*,36,4,12,0
CCOc1ccc(NC(=O)CC2C(=O)N(c3ccccc3)C(=S)N2Cc2ccccn2)cc1 (configuration not stated),-7,+,5,3,10,0
Cc1ccc(C)c(N2CCN(S(=O)(=O)c3ccc4[nH]c(=O)ccc4c3)CC2)c1,-7,5,-7,8,2,nt
CCOC(=O)C1=C(C)NC(C)=C(C(=O)OCC)C1C(=O)OC1CCOC1=O (configuration not stated),-1,463*,-4,0,30,0
Nc1cc(Cl)ccc1N1CCOCC1,-5,465*,-6,-4,3,1
CCC(=O)Nc1cccc(-c2ccc(N3CCCCC3)nn2)c1,-1,-31,-2,1,0,nt
CN(CC(=O)NCc1ccc2c(c1)OCO2)S(=O)(=O)c1ccc(F)cc1,3,3,-5,-1,-3,nt
SMILES,ATG4B inh,Mot1-301 SUMO,FAS TE block,NadD block,Calb FLC,Yeast Mot1 SUMO
Cc1ccc(C(=O)Nc2nc(-c3ccc(F)cc3)cs2)o1,12,410*,21,-1,-13,-2
CC(NC(=O)c1cccs1)c1ccc(Br)cc1 (configuration not stated),1,800*,2,-8,-40,0
O=C(COc1ccc(-c2ccccc2)cc1)N1CCN(C(=O)c2cccs2)CC1,-19,2,7,-1,-10,nt
COc1ccccc1N1CCN(C(=O)c2ccc(N3CCCCS3(=O)=O)cc2)CC1,-2,607*,-5,-4,6,1
N=c1oc2ccc(Cl)cc2cc1C(=O)Nc1ccc(F)cc1,7,1,-5,6,-9,nt
O=C(CSc1nc2ccc(Cl)cc2[nH]1)NCc1ccco1,13,358*,-2,1,-6,0
CC(=O)Nc1cccc(NC(=O)CS(=O)(=O)c2cn(CC(=O)N(C(C)C)C(C)C)c3ccccc23)c1,-12,-15,-7,3,1,nt
O=C(COc1ccccc1)NCCS(=O)(=O)N1CCN(c2ccccc2)CC1,-7,380*,4,-4,0,0
CC1(C)CNc2cc([N+](=O)[O-])ccc2S1,2,810*,5,-11,-19,2
COc1cc(CN2C(=S)NC(C)(C)CC2(C)O)cc(OC)c1 (configuration not stated),3,16,-11,-5,-5,nt
CN(C)S(=O)(=O)c1cc(NC(=O)CSc2nn(-c3ccc(Cl)cc3)c(=S)s2)ccc1Cl,-12,555*,39,6,-10,1
O=C(N[C@@H]1CCC(=O)N(CC[C@H](Oc2ccccc2)c2ccccc2)CC1)OCc1ccccc1,-2,0,16,-6,0,nt
CN(CC(=O)NCCCc1ccccc1)S(=O)(=O)c1ccc(Br)cc1,-4,10,12,-6,20,nt
COCCn1c(SCC(=O)NCc2cccs2)nnc1-c1ccc(OC)cc1,-16,916*,-4,0,-3,-1
Cc1cc(N/N=C/c2ccc(Cl)cc2)nc(NCc2ccccc2)n1,23,166,28,0,8,nt
CCCCn1c(N)c(N(CCOC)C(=O)CSc2nnc(-c3ccco3)n2CC)c(=O)[nH]c1=O,-10,12,-4,-1,nt,nt
Cc1ccnc(NC(=O)CCC(=O)N(CC(=O)NC2CCCCC2)c2cccc(C)c2C)c1,1,-4,6,4,-3,nt
CC(Cc1ccc(O)c(O)c1)C(C)Cc1ccc(O)c(O)c1 (configuration not stated),4,553*,nt,nt,nt,0
CCc1ccc2c(c1)C(c1ccc([N+](=O)[O-])cc1)=NNC(c1ccc(C)cc1)=N2,24,407*,26,1,-16,0
COc1ccc(NC(=O)NNC(=O)C(O)(c2ccccc2)c2ccccc2)cc1,0,12,-4,-1,4,nt
COc1ccc2nc(SCC(=O)N(C)CC(=O)Nc3ccc(F)cc3)[nH]c2c1,-11,558*,-5,-4,nt,0
O=C(Nc1ccc(Cl)c(Cl)c1)Nc1cc(S(=O)(=O)N2CCOCC2)ccc1N1CCCC1,30,-10,26,21,-1,nt
O=C(NNC(=O)c1csc(N2CCOCC2)n1)c1ccc(Cl)nc1,1,452*,-2,-4,nt,0
Cc1cncc(NCc2ccc3c(c2)OCO3)n1,nt,nt,-2,0,nt,nt
CSc1nc(NS(=O)(=O)c2ccc(F)cc2F)nn1C,-6,1,-3,-3,-4,nt

# Screening data (PubChem)
